Assay outcomes from PubChem BioAssay.
KLK7 zymogen act: activates the human kallikrein-7 zymogen; purified proKLK7, EDANS-DABCYL substrate fluorescence; 100% is mature enzyme control, 0% vehicle; hit rate 0.9% among 370,000; activation, % at 7 µM;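 active = activation above the mean of all tested compounds plus 3 SD, computed per campaign excluding outliers beyond control limits, cut at about 13% in these data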
ADAM17 inh: ADAM17 inhibition, QFRET primary screen. recombinant ADAM17, EDANS/DABCYL FRET peptide cleavage. P78536. hit rate 0.83% among 370,000. inhibition, % at 6.95 µM;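 active = inhibition above the mean of compounds lying between control limits plus 3 SD, set per campaign, cut at about 8.5% in these data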
Target sequence (P78536 215-824 limits assumed): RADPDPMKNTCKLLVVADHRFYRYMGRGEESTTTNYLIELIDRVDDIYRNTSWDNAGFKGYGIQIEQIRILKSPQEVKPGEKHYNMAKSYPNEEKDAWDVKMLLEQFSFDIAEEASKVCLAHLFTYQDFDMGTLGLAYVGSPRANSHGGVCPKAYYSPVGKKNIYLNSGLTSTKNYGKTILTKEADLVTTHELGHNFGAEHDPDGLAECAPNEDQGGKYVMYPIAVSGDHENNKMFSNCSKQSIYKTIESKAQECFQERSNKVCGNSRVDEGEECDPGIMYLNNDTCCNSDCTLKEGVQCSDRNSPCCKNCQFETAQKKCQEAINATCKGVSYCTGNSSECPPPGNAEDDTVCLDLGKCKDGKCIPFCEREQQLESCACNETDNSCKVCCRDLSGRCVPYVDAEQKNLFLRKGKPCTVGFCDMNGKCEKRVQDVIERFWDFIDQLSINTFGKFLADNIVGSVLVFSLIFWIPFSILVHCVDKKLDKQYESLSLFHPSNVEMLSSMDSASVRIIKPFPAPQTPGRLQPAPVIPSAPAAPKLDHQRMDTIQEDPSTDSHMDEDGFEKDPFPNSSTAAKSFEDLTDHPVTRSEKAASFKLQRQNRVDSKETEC
PLC-beta3 inh: blocks human PLC-beta3 enzyme activity | Q01970 | Purified PLC-beta3, fluorogenic substrate, fluorescence | inhibition, % at 12.2 µM | hit rate 0.18% among 370,000 | AID 720704
ADAM10 inh: inhibitors of human ADAM10 | recombinant ADAM10, EDANS/DABCYL FRET peptide cleavage, 3 h | inhibition, % at 7 µM | hit rate 0.62% among 370,000 | O14672;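 active = inhibition above a per-campaign cutoff equal to the mean of compounds falling between control-based bounds plus 3 SD, cut at about 20% in these data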
PLCg1 inh: blocks human PLC-gamma1 enzyme activity | P19174 | purified PLC-gamma1, fluorogenic substrate, fluorescence | inhibition, % at 12.2 µM | hit rate 0.84% among 370,000; in the data active = inhibition above about 9.5%
PLCgamma1 ctr: inhibits human PLC-gamma1 in PLC-beta3 counter-screen. shares compounds with PLCg1 inh. purified PLC-gamma1, fluorogenic substrate, fluorescence. inhibition, % at 12.3 µM. hit rate 3.1% among 3,300. AID 743258; in the data active = inhibition above about 9.5%
PLCb3 confirm: human PLC-beta3 inhibition, confirmation. shares compounds with PLCg1 inh. purified PLC-beta3, fluorogenic substrate fluorescence. inhibition, % at 12.3 µM. hit rate 1% among 3,300
Hits are given with their value; n = inactive; x = no result given. This is a sample that favours compounds with a hit; in the whole collection about 2.9% have one here. Rule as the data show it, unless noted: active = inhibition above about 11%; inactive = the rest.

SMILES | KLK7 zymogen act | ADAM17 inh | PLC-beta3 inh | ADAM10 inh | PLCg1 inh | PLCgamma1 ctr | PLCb3 confirm
Cc1ccc2nc(NC(=O)C3CCN(S(=O)(=O)c4cnc[nH]4)CC3)sc2c1 | n | n | n | n | 9.6 | n | n
O=C(COCc1ccccc1)N1CC[C@H]2[C@H](CCCN2Cc2ccc(F)cc2)C1 | n | n | n | n | n | x | x
CN(C)CCN(Cc1ccc(Cl)cc1)c1ccccn1 | n | n | n | n | n | x | x
COC(=O)[C@]12C[C@H](CC(=O)N3CCCC3)C(=O)N(Cc3ccc(Cl)cc3Cl)C1=C[C@H](C(C)(C)C)O[C@@H]2C | n | n | n | n | n | x | x
CCOC(=O)c1cc(=O)c2c([N+](=O)[O-])ccc(OC)c2o1 | n | n | n | n | 9.6 | n | n
Cc1ccc(Nc2n[nH]c(C)c2[N+](=O)[O-])c(C)c1 | n | n | n | n | 9.6 | n | n
CCN(CC)C(=O)C1=C(C)N(CCCN2CCCC2=O)C(=O)C(CC(=O)NCCCCc2ccccc2)C1 (stereo not given) | n | n | n | n | 9.8 | n | n
O=C(NCC1CCN(Cc2ccc(Cl)cc2)CC1)C1CCCN(c2ncnc3c2nc2n3CCCCC2)C1 (stereo not given) | n | n | n | n | 11 | n | n
CC(=O)N1c2ccc(S(=O)(=O)N3c4ccccc4CC3C)cc2CC1C (stereo not given) | n | n | n | n | n | x | x
O=c1[nH]c(SCCc2ccccc2)nc2c1CCC2 | n | n | n | n | n | x | x
CCN1CCCC1CNC(=O)CCc1nc(-c2ccc(C)cc2)no1 (stereo not given) | n | n | n | n | 10 | n | n
C[N+](C)(C)CCN1C(=O)c2ccccc2C1=O | n | n | n | n | n | x | x
CCOc1ccc(CN2CCN(Cc3cccc4c3OCO4)CC2CCO)cc1 (stereo not given) | n | n | n | n | n | x | x
CCOC(=O)c1c(NC(=S)NCc2ccccc2)sc2c1CCN(C(=O)OCC)C2 | n | n | n | n | n | x | x
COc1ccc(C(CCN(Cc2ccc(OC)c(OC)c2)C(C)=O)C(C)C)cc1 (stereo not given) | n | n | n | n | 11 | n | n
COC(=O)c1cc(-c2cccc3c2sc2ccccc23)c(=O)n2c1CCC2 | n | n | n | n | 41.3 | n | n
COc1c(C)cccc1C(=O)Nc1cc(-c2nn3c(C)nnc3s2)ccc1C | n | n | n | n | n | x | x
CC(COc1cccc(C#N)c1)CN1CCC(C(O)(c2ccccc2)c2ccccc2)CC1 (stereo not given) | n | n | n | n | n | x | x
CC1Cc2ccccc2N1C(=O)CN1CCN(Cc2ccccc2)CC1 (stereo not given) | n | n | n | n | 9.8 | n | n
CC(=O)Nc1cnc(NC(=O)c2cccc(F)c2)cc1C | n | n | 10.9 | n | n | n | n
O=C(c1c(F)cccc1F)N1CCN(c2ccccc2F)CC1 | n | n | 16 | n | n | n | n
O=C(c1cnn2c(C(F)(F)F)cc(-c3ccco3)nc12)N1CCCCCC1 | n | n | n | n | n | x | x
Cc1ccc(NC(=O)OCCCN2C(=O)CCC23CCC(C)CC3)cc1C (stereo not given) | n | n | n | n | n | x | x
Cc1ccc(O)c(-c2cc(C(=O)Nc3cccnc3)[nH]n2)c1 | n | n | n | n | 11 | n | n
COc1ccc(N2CCN(C(=O)C(=O)c3cc(OC)c4ccccc4c3)CC2)cc1 | n | n | n | n | n | x | x
SMILES | KLK7 zymogen act | ADAM17 inh | PLC-beta3 inh | ADAM10 inh | PLCg1 inh | PLCgamma1 ctr | PLCb3 confirm
O=C(c1cnsn1)N1CCN(c2ccccc2)CC1 | n | n | 10.9 | n | n | n | n
C(#CC1=CCCCC1)CNCc1ccccc1 | n | n | n | n | n | x | x
COC(=O)[C@H]1C[C@@]2(N3CCCCC3)c3ccccc3N(S(=O)(=O)c3ccccc3)[C@H]2N1 | n | n | n | n | n | x | x
Clc1ccc(CSc2nnc(NC3=NCCCCC3)s2)cc1 | n | n | 11 | n | n | n | n
CC1CCN(C(=S)Nc2ccc(SC(F)F)cc2)CC1 | n | n | n | n | 11.4 | n | n
O=C(NCc1ccc(Cl)c(Cl)c1)c1cc(C2CCCCN2C(=O)c2cccs2)on1 (stereo not given) | n | n | n | n | n | x | x
CCOc1ccc(Nc2nc(-c3cccnc3)cs2)cc1 | n | n | n | n | 12 | n | n
CCCc1[nH]n(-c2nc3ccccc3s2)c(=O)c1C=NCCCOC | n | n | n | n | 11.2 | n | n
Cc1ccc(CNC(=S)Nc2ccc3c(c2)c(=O)n(C)n3Cc2cccc(C(F)(F)F)c2)cc1 | n | n | n | n | n | x | x
C=CCN1[C@H](C)COc2cccc(N3CCCC3)c2S1(=O)=O | n | n | n | n | n | x | x
